D2 ag-1 – agonists of human D2 dopamine receptor; P14416; HEK293 T-REx D2 cells, calcium flux agonist mode; activation, % at 2 µM; 0.53% of 340,000 active;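 active = activation over 3 SD above normal in the single-dose calcium agonist read, cut at about 30% in these data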; also: 0% is about no effect
Target sequence (P14416 whole entry, looked up): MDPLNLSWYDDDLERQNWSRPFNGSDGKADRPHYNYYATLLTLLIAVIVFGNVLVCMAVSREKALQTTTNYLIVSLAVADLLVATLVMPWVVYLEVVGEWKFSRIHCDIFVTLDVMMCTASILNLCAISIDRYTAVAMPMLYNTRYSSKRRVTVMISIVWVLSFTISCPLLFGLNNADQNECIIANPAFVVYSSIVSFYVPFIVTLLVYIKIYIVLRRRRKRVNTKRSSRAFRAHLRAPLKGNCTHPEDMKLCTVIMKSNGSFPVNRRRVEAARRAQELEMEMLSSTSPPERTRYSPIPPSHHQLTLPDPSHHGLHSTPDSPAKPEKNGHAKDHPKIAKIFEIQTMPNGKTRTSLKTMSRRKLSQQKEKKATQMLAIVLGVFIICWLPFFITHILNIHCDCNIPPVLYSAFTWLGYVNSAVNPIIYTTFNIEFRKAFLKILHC
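Agonism scored from kinetic calcium signal (1 read/sec, 180 s) following compound pin transfer, after a 10 s baseline. Cells: HEK293 Trex line expressing inducible D2 receptor coupled to calcium, dye-loaded after overnight culture at 30 C.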
D2 PAM-1 – human D2 receptor positive allosteric modulation; P14416; DiscoveRx D2 beta-arrestin cells, luminescence, 90 min; 100% = 57 uM dopamine signal; potentiation, % (concentration not given with the values); 0.23% of 360,000 active; AID 624464; in the data active = potentiation above about 50%; inconclusive = mostly about 30% to 49%
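PathHunter beta-arrestin assay in DiscoveRx D2 cells. Compounds were added with an EC20 of dopamine (50 nM final) for 90 min at 37 deg C. Luminescence was read 1 h after detection reagent, with 57 uM dopamine as the EC100 control.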
D2 antagonist – antagonists of human D2 dopamine receptor. inhibition, % at 10 µM. 2% of 340,000 active. HEK293 TREx D2 cells, calcium flux, dopamine EC80. P14416; in the data active = inhibition above about 30%; inactive = below that, where a call was filed; also: 0% is about no effect
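Read-out: kinetic calcium fluorescence (1 cycle/s) in inducible HEK293 T-REx D2 cells after an EC80 dopamine addition that followed 180 s compound preincubation. Loss of the dopamine response indicates antagonism.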
D2 PAM-2 – positive allosteric modulators of human D2 dopamine receptor; P14416; AID 485347; 0.34% of 340,000 active; potentiation, % at 10 µM; HEK293 T-REx D2, calcium flux, EC20 dopamine potentiation;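 active = potentiation over 3 SD above the plate norm, cut at about 30% in these data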; also: 0% is about no effect
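Tetracycline-induced HEK293 T-REx cells force-coupled to calcium signalling expressed D2; compounds were pin-added after a 10 s baseline, read kinetically 180 s, then an EC20 dopamine challenge followed with a further 180 s calcium read.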
D2 ag-2 – activates the human D2 dopamine receptor | DiscoveRx PathHunter D2 beta-arrestin, luminescence, 90 min; 100% = 57 uM dopamine signal | activation, % (concentration not given with the values) | 0.084% of 360,000 active; in the data active = activation above about 40%; inconclusive = between about 15% and that limit
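DiscoveRx PathHunter D2 beta-arrestin cells (2,100/well) attached overnight, then compound-stimulated 90 min at 37 C in HBSS/10 mM HEPES/0.1% Tween-20 buffer; beta-galactosidase complementation read by luminescence after 1 h at ambient temperature. Dopamine 57 uM final (EC100) as control.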
D3 ag – confirmation of human D3 dopamine receptor agonists, beta-arrestin; 4% of 2,300 active; Potency, µM (highest dose often 76.9 µM), for inactives: at the top dose activation, most hits filed as activators; shares compounds with D2 ag-1; DiscoveRx D3 beta-arrestin cells, luminescence, 90 min;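 also: potency is read from the fitted curve at half-maximal effect; 100% = dopamine control response; nearly all actives have a fitted effect of over 70% in size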
D2 ag-3 – D2 receptor agonism, beta-arrestin counterscreen | shares compounds with D2 ag-1 | DiscoveRx PathHunter D2 beta-arrestin, luminescence, 90 min; response scale: percent relative to full dopamine signal | Potency, µM (doses to about 76.9 µM), without a hit: top-dose activation, most hits filed as activators | 5.9% of 2,300 active | AID 720507; also: potency is read from the fitted curve at half-maximal effect; % of control where 0% means no effect; nearly all actives have a fitted effect of over 70% in size
The depositor's hits bear a star; ? = inconclusive; . = no result shown; ! = not confirmed by another sample. Shown are actives, neighbours in structure and some others; about 2.4% of the full set was active somewhere. Unless noted, calls follow the shape of the dose curve; as a rule, active = well fitted activation curve with a large enough effect; inconclusive = small, poorly fitted or top-dose-only effect; inactive = flat fitted curve, though single readings scatter.

SMILES	D2 ag-1	D2 PAM-1	D2 antagonist	D2 PAM-2	D2 ag-2	D3 ag	D2 ag-3
N#C/C(=N\Nc1ccccc1)C(N)=S	1	-29	4	-1	-11	-10%	-19%
CC(OC(=O)C1CCCC1)C(=O)Nc1ncc(Cl)cc1Cl (stereo unspecified)	0	-1	-6	4	2	-3%	-2%
Cc1ccc2nc(N3C(=O)C(O)=C(C(=O)c4ccco4)C3c3ccc(O)cc3)sc2c1 (stereo unspecified)	0	.	-17	-8	.	.	.
COc1ccc(Br)cc1CN1CCN(C(=O)c2ccco2)CC1	.	-15	.	.	0	-8%	-1%
O[C@@H]1CN(Cc2ccc(-n3cccn3)cc2)CC[C@H]1N1CCN(c2ccccc2F)CC1	65*	-1	39*	-23	8	17%	?
COc1cc(C(=S)N2CCOCC2)cc(OC)c1OC(=O)c1ccc(C)cc1	0	-2	27	5	-6	1%	2%
CC(NC(=O)CN1CCN(c2ncccn2)CC1)c1ccc(F)cc1 (stereo unspecified)	60*	-32	16	-16	8	11%	19%
COc1ccc(-c2cc(C(F)(F)F)nc(N3CCCCCC3)n2)cc1	1	-9	24	-3	-5	.	.
COc1ccc(CCNC(=O)CCn2c(=O)[nH]c3cc(OC)c(OC)cc3c2=O)cc1OC	0	17	13	-4	-1	.	.
COc1cc2c(cc1OC)C(COc1ccc3c(C)cc(=O)oc3c1)N(C(=O)c1ccccc1C)CC2 (stereo unspecified)	-1	.	.	.	.	.	.
CCOc1ccc(NC(=O)CC2C(=O)NCCN2C(=O)Nc2ccccc2)cc1 (stereo unspecified)	3	-7	13	-15	-1	-4%	-5%
CC(CCc1ccccc1)NCC#N (stereo unspecified)	57*	-8	34*	-17	8	8%	6%
CC(COc1ccccc1)N(CCCl)Cc1ccccc1 (stereo unspecified)	90*	-16	61*	-28	4	-8%	18%
O=C(NCCCN1CCN(c2ccccc2)CC1)c1ccc2nc(CCc3ccccc3)oc2c1	.	.	.	-23	.	.	.
O=S(=O)(Nc1nc2ccccc2[nH]1)c1ccc2ccccc2c1	56*	-6	1	-19	0	-30%	0%
Nc1nc(CN2CCN(c3cccc(Cl)c3)CC2)nc(N2CCCc3ccccc32)n1	42*	29	70*	-16	?	16%	?
COc1cccc(NC(=O)CSc2nc(C)c(Cc3ccccc3)c(=O)[nH]2)c1	.	.	.	2	.	.	.
CCc1cccc(CC)c1NC(=O)C(Cc1ccccc1)NS(=O)(=O)c1cccc2nsnc12 (stereo unspecified)	0	.	.	-9	.	.	.
CCc1ccccc1N(CC)C(=O)Cn1nc(Cc2ccncc2)c2ccccc2c1=O	0	.	.	7	.	.	.
O=c1c2ccccc2ncn1Cc1ccccc1	0	-5	12	14	0	.	.
CCC(=NCCc1ccccc1)C1=C(O)CCC1=O	49*	2	-5	-17	-4	3%	2%
Cc1ncsc1CCOC(=O)c1ccc(N2CCOCC2)c([N+](=O)[O-])c1	2	-8	28	15	1	?	?
C/C(=N\NC(=O)c1nnn(-c2nonc2N)c1-c1ccccc1)c1ccco1	10	-14	-2	26	-15	2%	1%
COc1ccc(C2=CC(=O)C[C@H](c3ccc(OC)c(OC)c3)C2)cc1	0	-5	2	14	-4	9%	17%
COc1ccc(SC[C@H](Cc2ccccc2)N2CC[C@@H](C(C)(C)C)CCC2=O)cc1	1	2	6	1	2	-12%	-3%
CCOC(=O)Cc1csc(NC(=O)c2csc(C)c2)n1	61*	-8	-16	-18	-2	2%	5%
